Consider 8 molecules from PubChem BioAssay (EPA / NIEHS).

Test [1] concerns the target Retinoic acid receptor alpha (Homo sapiens) (UniProt P10276). As to the kind of experiment: ATG_DR5_RAR_CIS: Attagene CIS-FACTORIAL HepG2 Assay for human Retinoic Acid Receptor Alpha (RARE), DR5 submotif (AID 2282934; active = hit-call score of the fitted dose curve at least 0.9, where 1 is the maximum; inactive = score below 0.9). Conditions: HepG2 Attagene cis-factorial RARE DR5 reporter, mRNA; actives raise or lower the signal. The gist of the method:
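Transient MRTU transfection of HepG2; 24 h compound treatment; TriZol RNA, oligo(dT) RT, PCR, FAM labelling, capillary electrophoresis. Bidirectional fit vs DMSO. Endogenous TF activity at DR5 RARE.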

A short description of test [2]: ATG_M_19_TRANS: Attagene TRANS-FACTORIAL HepG2 Assay for M19 Transcription Factor (Internal Marker) (AID 2282974). Conditions: HepG2 Attagene TRANS-FACTORIAL M19 internal marker reporter. Put shortly:
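Gain-of-signal in reporter mRNA, relative to DMSO, was scored from capillary electrophoresis fluorescence. HepG2 cells carried transiently transfected multiple reporter transcription units and were incubated with test chemicals for 24 h.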

Test [3] in a line: ATG_GAL4_TRANS: Attagene TRANS-FACTORIAL HepG2 Assay for GAL4 (Internal Marker) (AID 2282976). Conditions: HepG2 Attagene TRANS GAL4 internal marker reporter. Put shortly: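 Fluorescence from capillary electrophoresis of labelled RT-PCR products quantifies reporter mRNA induction after 24 h dosing of HepG2 cells carrying transfected GAL4-UAS reporter transcription units. Vehicle DMSO serves as baseline.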

Test [4] concerns the target Oxysterols receptor LXR-alpha (Homo sapiens) (UniProt Q13133). Kind of test: ATG_LXRa_TRANS: Attagene TRANS-FACTORIAL HepG2 Assay for human Liver X Receptor alpha (LXRa) (AID 2282980). As to conditions: HepG2 Attagene TRANS reporter, LXRa transactivation. Put shortly: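 Transient HepG2 transfectants, 24 h dosing, RT-PCR/CE mRNA reporter quantitation; gain-of-signal vs DMSO.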

The target of test [5] is Hepatocyte nuclear factor 4-alpha (Homo sapiens) (UniProt P41235). As to the kind of experiment: ATG_HNF4a_TRANS: Attagene TRANS-FACTORIAL HepG2 Assay for human Hepatocyte Nuclear Factor 4 alpha (HNF4a) (AID 2282982). As to conditions: HepG2 HNF4a transactivation reporter, mRNA readout. The gist of the method: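 Readout is fluorescent reporter-transcript fragments resolved by capillary electrophoresis after RT-PCR from HepG2 cells dosed for 24 h. Cells carried transfected GAL4-UAS reporter constructs measuring exogenous NR-GAL4 chimera activity; DMSO served as baseline.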
Sequence of Hepatocyte nuclear factor 4-alpha (Homo sapiens) (P41235 whole entry, looked up, the tested form may be a part): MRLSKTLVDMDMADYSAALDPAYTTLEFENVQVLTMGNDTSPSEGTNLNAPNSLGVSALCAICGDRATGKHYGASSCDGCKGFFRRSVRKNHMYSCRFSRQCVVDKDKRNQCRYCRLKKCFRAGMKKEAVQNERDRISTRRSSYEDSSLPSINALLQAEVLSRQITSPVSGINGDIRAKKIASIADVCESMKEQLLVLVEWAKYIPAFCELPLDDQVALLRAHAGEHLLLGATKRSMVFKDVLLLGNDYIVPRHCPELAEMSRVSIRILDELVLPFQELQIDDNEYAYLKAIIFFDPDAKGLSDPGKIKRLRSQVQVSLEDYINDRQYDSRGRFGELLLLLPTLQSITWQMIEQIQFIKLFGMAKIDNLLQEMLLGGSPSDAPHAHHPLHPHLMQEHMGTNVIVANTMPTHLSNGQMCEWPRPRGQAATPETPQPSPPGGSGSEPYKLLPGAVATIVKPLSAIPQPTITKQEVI

Test [6] addresses human RAR-related Orphan Receptor beta (RORb), RORB (gene 6096) (UniProt Q92753). Kind of test: ATG_RORb_TRANS: Attagene TRANS-FACTORIAL HepG2 Assay for human RAR-related Orphan Receptor beta (RORb) (AID 2283010). The gist of the method:
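HepG2 cells transiently transfected with GAL4-UAS reporter units expressing chimeric NR-Gal4 protein; reporter mRNA measured 24 h after dosing by RT-PCR, 6-FAM labelling and capillary electrophoresis. Gain-of-signal fitted relative to DMSO baseline.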

For test [7], the target named is human RAR-related Orphan Receptor gamma (RORg), RORC (gene 6097) (UniProt P51449). As to the kind of experiment: ATG_RORg_TRANS: Attagene TRANS-FACTORIAL HepG2 Assay for human RAR-related Orphan Receptor gamma (RORg) (AID 2283011). Put shortly: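 Activity is scored as increase in GAL4-UAS reporter mRNA over DMSO, detected by fluorescent RT-PCR and capillary electrophoresis in HepG2 cells transiently expressing a RORg-Gal4 chimera, 24 h after dosing.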
Sequence of human RAR-related Orphan Receptor gamma (RORg), RORC (gene 6097) (P51449 whole entry, looked up, the tested form may be a part): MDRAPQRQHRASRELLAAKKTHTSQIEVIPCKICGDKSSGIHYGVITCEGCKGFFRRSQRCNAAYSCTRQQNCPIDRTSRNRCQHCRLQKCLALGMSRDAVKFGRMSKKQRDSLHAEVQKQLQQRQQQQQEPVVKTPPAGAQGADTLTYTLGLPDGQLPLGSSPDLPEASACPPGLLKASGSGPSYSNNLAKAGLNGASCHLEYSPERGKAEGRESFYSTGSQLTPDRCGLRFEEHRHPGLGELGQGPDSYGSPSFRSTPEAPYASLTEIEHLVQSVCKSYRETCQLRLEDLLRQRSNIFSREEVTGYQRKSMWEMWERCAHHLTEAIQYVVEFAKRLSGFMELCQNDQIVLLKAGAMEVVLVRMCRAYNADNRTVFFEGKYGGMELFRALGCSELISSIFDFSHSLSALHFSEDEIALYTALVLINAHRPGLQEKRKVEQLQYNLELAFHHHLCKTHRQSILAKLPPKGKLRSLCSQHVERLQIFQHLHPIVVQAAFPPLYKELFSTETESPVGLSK

For test [8], the target named is human Vitamin D Receptor (VDR), VDR (gene 7421) (UniProt P11473). As to the kind of experiment: ATG_VDR_TRANS: Attagene TRANS-FACTORIAL HepG2 Assay for human Vitamin D Receptor (VDR) (AID 2283022). The gist of the method:
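Fluorescence of labelled reporter cDNA fragments, resolved by capillary electrophoresis, gives mRNA induction after 24 h treatment of HepG2 cells carrying transfected Gal4-fusion reporter units. Activity is fitted in the positive direction with DMSO as baseline.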

The nature of test [9]: ATG_XTT_Cytotoxicity: Cytotoxicity Assessment in the Attagene TRANS-FACTORIAL HepG2 Assay (AID 2283584).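 As to AC50: XTT signal for cell number as viability in transfected HepG2 cells; cells exposed to compound for 24 h before reading; active means loss of viability signal versus DMSO baseline.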 Put shortly:
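Transfect HepG2 with GAL4-UAS reporter units, dose compound, incubate 24 h, then measure viable cell number by XTT. Fit concentration response against DMSO baseline.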

The target of test [10] is Cellular tumor antigen p53 (Homo sapiens) (UniProt P04637). As to the kind of experiment: TOX21_p53_BLA_p2_ratio: Tox21 HCT-116 p53 Agonism Beta-lactamase Assay, Ratio, Phase 2 (AID 2283592). The gist of the method: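 An inducible beta-lactamase reporter in HCT116 cells signals p53 pathway activation. After 16 h chemical exposure at 37C, cells load CCF4-AM substrate for 2 h at room temperature; activity is the cleaved/uncleaved emission ratio relative to DMSO.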
Sequence of Cellular tumor antigen p53 (Homo sapiens) (P04637 whole entry, looked up): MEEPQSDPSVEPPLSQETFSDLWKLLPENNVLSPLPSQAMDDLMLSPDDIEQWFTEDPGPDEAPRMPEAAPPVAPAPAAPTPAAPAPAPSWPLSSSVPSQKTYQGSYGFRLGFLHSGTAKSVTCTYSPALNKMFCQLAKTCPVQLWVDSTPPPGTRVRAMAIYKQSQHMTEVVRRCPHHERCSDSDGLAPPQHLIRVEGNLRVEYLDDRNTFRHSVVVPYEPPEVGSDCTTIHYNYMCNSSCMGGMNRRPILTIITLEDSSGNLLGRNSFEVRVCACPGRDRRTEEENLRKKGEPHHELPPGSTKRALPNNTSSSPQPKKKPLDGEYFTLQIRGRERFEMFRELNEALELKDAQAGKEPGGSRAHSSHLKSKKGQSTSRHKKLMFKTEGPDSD

The nature of test [11]: TOX21_p53_BLA_p4_viability: Viability Assessment in the Tox21 HCT-116 p53 Agonism Beta-lactamase Assay, Phase 4 (AID 2283597).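 Also: hits lower the luminescence signal meaning cytotoxicity.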 Put shortly:
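Compound exposure of HCT116 cells lasts 16 h at 37C, 5% CO2, with DMSO stocks diluted 217-fold. Cellular ATP is then quantified by CellTiter-Glo luminescence after 30 min at room temperature.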

Test [12] is described as follows: TOX21_p53_BLA_p5_viability: Viability Assessment in the Tox21 HCT-116 p53 Agonism Beta-lactamase Assay, Phase 5 (AID 2283600). Put shortly:
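Counter-readout for cytotoxicity: ATP-dependent luminescence from CellTiter-Glo, read in the beta-lactamase wells after 30 min at RT, following a 16 h compound exposure at 37C.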

Test [13] concerns the target Bile acid receptor (Homo sapiens) (UniProt Q96RI1). Kind of test: ATG_IR1_CIS: Attagene CIS-FACTORIAL HepG2 Assay for human Nuclear Receptor Subfamily 1 Group H Member 4 (NR1H4), IR1 submotif (AID 2282946; active = hit-call score of the fitted dose curve at least 0.9, where 1 is the maximum; inactive = score below 0.9). Conditions: IR1 reporter transcription, actives raise or lower the signal. The gist of the method:
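Cells (human HepG2) carry transiently transfected cis-promoter reporter transcription units. Compounds are incubated 24 h, total RNA is reverse-transcribed and amplified, and labelled fragments are resolved by capillary electrophoresis. Curves use DMSO as baseline.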

Test [14] is described as follows: ACEA_ER_AUC_viability: ACEA Biosciences xCELLigence Real-Time Cell Analysis on Estrogen Receptor Agonism for Viability (AID 2283782).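 Also: continuous compound exposure with impedance area under curve over 80 h; hit means loss of impedance signal meaning reduced cell growth or viability.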 Put shortly: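 T-47D; phenol red-free RPMI1640 + 10% CS-FBS; 8 conc., 1:4 serial, max 100 uM final, ≤0.5% DMSO; n = 2; continuous exposure; impedance monitored to 80 h post-dose; AUC vs DMSO.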
For test [15], the target named is Nuclear receptor subfamily 4 group A member 2 (Homo sapiens) (UniProt P43354). As to the kind of experiment: ATG_NURR1_TRANS: Attagene TRANS-FACTORIAL HepG2 Assay for human Nuclear Receptor Related Protein 1 (NURR1) (AID 2282985). Conditions: HepG2 Attagene TRANS reporter, mRNA readout. The gist of the method:
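Transient transfection of HepG2, human liver cells, with multiple GAL4-UAS reporter transcription units. Cells dosed 24 h, RNA isolated, reverse-transcribed, PCR-amplified, FAM-labelled, HpaI-digested, sized by capillary electrophoresis. DMSO served as negative control.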

The target of test [16] is Nuclear receptor subfamily 1 group I member 2 (Homo sapiens) (UniProt O75469). As to the kind of experiment: ATG_PXR_TRANS: Attagene TRANS-FACTORIAL HepG2 Assay for human Pregnane X Receptor (PXR) (AID 2283008). The gist of the method:
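HepG2 cells transiently transfected with multiple reporter units, here a PXR-GAL4 chimera driving a GAL4-UAS reporter; 24 h compound exposure. Reporter mRNA measured by RT-PCR, FAM labelling and capillary electrophoresis; gain of signal fitted against DMSO baseline.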

Test [17] concerns the target human Thyroid Receptor alpha (THRa1), THRA (gene 7067) (UniProt P10827). Kind of test: ATG_THRa1_TRANS: Attagene TRANS-FACTORIAL HepG2 Assay for human Thyroid Receptor alpha (THRa1) (AID 2283014). The gist of the method: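 First, HepG2 cells receive multiple GAL4-UAS reporter units and the chimeric receptor. They are then dosed for 24 h, after which RNA is reverse-transcribed, amplified, labelled, HpaI-cut and sized by capillary electrophoresis; gain relative to DMSO is scored.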

A short description of test [18]: TOX21_p53_BLA_p3_viability: Viability Assessment in the Tox21 HCT-116 p53 Agonism Beta-lactamase Assay, Phase 3 (AID 2283593).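 Also: cells exposed to compound for 16 h before reading.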 The gist of the method:
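Cellular ATP was quantified by CellTiter-Glo luminescence, read after 30 min at room temperature. Beforehand, HCT116 cells (4000/well) received compound 5 h post-seeding, 217-fold diluted from DMSO, then incubated 16 h at 37C.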

The target of test [19] is Nuclear receptor subfamily 1 group I member 3 (Homo sapiens) (UniProt Q14994). Kind of test: ATG_CAR_TRANS: Attagene TRANS-FACTORIAL HepG2 Assay for human Constitutive Androstane Receptor (CAR) (AID 2282969).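 Also: activators raise reporter mRNA above DMSO so AC50 marks induction.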 Conditions: HepG2 Attagene TRANS-FACTORIAL CAR reporter. Put shortly:
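Readout is reporter mRNA induction, quantified by fluorescent primer extension and capillary electrophoresis after RT-PCR. Cells were HepG2 transiently carrying chimeric NR-Gal4 constructs with GAL4-UAS reporters, treated for 24 h; activity scored upward from DMSO.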

The nature of test [20]: CCTE_Harrill_HTTr_Viability_MCF7: CCTE's 6-hour Cell Viability Assessment for the High-Throughput Transcriptomics (HTTr) Platform, in MCF-7 cells cultured in DMEM + 10% fetal bovine serum, Harrill Lab (AID 2284010; active = hit-call score of the fitted dose curve at least 0.9, where 1 is the maximum; inactive = score below 0.9). Put shortly:
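MCF-7 cells in DMEM + 10% FBS, 384-well, exposed 6 h to an eight-point dilution series. Membrane integrity scored by high-content imaging of propidium iodide exclusion; bidirectional fit versus DMSO.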

Results filed as inconclusive are left out. The source made the active and inactive calls. The calls were made as follows, unless noted: active = hit-call score of the fitted dose curve at least 0.9, where 1 is the maximum; inconclusive = response in the unintended direction; inactive = score below 0.9.

Sequence of Nuclear receptor subfamily 1 group I member 3 (Homo sapiens) (Q14994 whole entry, looked up, the tested form may be a part): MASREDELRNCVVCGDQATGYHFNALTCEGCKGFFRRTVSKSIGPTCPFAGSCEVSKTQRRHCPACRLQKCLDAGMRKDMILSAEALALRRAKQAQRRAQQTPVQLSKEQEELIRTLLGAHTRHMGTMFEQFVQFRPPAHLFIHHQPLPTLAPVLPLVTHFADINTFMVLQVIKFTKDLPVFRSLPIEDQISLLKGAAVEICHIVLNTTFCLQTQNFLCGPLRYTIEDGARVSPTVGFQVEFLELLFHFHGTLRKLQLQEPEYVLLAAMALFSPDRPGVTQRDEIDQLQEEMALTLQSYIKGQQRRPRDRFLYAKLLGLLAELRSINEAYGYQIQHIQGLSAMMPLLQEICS
Sequence of Oxysterols receptor LXR-alpha (Homo sapiens) (Q13133 whole entry, looked up): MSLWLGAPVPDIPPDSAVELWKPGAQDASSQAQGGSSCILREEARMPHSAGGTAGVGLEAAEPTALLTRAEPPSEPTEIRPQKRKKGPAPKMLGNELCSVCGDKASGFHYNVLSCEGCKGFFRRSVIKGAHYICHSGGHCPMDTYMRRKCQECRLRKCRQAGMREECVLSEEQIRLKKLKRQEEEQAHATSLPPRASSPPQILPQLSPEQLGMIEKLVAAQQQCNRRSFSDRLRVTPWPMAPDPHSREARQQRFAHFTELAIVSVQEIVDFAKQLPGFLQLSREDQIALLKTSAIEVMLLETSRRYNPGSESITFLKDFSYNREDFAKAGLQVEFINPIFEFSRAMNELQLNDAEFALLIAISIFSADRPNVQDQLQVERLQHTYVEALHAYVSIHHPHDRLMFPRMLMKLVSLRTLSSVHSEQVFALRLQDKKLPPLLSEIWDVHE
Sequence of human Thyroid Receptor alpha (THRa1), THRA (gene 7067) (P10827 whole entry, looked up, the tested form may be a part): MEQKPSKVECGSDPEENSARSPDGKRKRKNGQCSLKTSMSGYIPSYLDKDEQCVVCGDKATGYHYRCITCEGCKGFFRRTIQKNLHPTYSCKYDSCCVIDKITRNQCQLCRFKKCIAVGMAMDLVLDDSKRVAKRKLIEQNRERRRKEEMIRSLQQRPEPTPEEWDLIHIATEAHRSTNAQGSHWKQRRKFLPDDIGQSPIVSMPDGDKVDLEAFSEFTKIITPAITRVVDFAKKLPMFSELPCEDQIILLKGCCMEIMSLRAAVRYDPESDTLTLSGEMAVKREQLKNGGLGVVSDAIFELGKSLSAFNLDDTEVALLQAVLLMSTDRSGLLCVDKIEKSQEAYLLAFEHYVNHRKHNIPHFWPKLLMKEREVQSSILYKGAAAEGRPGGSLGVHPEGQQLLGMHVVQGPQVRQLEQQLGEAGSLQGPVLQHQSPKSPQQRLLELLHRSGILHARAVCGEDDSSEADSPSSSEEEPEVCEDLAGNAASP
Sequence of Retinoic acid receptor alpha (Homo sapiens) (P10276 whole entry, looked up): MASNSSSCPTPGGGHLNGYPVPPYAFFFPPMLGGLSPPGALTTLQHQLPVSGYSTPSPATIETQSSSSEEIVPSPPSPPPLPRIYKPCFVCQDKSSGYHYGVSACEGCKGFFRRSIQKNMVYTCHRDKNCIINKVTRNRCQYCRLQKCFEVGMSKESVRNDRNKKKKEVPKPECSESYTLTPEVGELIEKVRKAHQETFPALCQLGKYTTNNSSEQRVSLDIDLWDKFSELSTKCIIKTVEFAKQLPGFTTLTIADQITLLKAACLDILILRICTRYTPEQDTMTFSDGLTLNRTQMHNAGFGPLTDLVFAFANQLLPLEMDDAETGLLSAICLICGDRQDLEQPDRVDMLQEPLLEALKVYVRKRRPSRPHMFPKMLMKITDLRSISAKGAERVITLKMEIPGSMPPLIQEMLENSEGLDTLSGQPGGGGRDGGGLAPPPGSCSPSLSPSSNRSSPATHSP
Sequence of Nuclear receptor subfamily 4 group A member 2 (Homo sapiens) (P43354 whole entry, looked up, the tested form may be a part): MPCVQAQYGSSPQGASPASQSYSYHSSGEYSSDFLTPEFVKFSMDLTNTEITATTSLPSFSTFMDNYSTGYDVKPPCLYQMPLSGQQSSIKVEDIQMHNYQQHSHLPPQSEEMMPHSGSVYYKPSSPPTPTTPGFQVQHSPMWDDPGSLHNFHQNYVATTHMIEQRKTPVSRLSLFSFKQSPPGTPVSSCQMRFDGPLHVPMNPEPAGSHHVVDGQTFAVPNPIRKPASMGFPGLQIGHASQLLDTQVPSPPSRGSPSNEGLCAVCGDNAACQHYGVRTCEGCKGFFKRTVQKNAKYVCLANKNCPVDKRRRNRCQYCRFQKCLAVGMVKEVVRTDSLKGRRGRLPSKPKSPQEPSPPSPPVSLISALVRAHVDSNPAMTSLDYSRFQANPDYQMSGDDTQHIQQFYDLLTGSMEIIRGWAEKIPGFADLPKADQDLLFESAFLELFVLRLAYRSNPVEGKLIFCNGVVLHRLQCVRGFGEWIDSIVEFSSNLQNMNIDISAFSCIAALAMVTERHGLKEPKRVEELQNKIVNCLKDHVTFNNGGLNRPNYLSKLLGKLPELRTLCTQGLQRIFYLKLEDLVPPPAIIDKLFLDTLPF
Sequence of human RAR-related Orphan Receptor beta (RORb), RORB (gene 6096) (Q92753 whole entry, looked up, the tested form may be a part): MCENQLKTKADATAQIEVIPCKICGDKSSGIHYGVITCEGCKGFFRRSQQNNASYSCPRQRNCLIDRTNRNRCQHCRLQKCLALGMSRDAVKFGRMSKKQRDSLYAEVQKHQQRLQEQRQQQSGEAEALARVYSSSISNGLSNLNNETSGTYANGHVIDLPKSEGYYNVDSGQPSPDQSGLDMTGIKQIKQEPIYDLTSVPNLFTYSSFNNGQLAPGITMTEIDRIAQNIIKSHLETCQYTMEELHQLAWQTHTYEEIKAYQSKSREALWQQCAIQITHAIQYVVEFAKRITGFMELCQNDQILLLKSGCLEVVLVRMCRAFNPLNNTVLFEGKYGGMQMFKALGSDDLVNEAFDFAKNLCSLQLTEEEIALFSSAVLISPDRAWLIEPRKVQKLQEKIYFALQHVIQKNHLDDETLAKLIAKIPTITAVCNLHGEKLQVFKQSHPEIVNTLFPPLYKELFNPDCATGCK
Sequence of human Vitamin D Receptor (VDR), VDR (gene 7421) (P11473 whole entry, looked up, the tested form may be a part): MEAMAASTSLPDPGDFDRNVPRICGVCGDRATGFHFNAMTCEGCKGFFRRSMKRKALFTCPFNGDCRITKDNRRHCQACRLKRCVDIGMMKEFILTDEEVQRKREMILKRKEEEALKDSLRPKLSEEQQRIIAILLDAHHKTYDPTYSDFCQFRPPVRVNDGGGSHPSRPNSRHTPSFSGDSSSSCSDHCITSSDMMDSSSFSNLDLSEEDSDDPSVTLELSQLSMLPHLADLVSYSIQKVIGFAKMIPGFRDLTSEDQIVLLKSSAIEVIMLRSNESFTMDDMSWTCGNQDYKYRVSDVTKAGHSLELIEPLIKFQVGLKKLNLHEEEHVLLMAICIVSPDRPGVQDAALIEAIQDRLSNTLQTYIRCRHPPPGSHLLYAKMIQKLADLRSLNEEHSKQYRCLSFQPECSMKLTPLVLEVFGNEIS

For `C=C(Cl)CCl`, the call in test [1], in test [2], in [3], in test [4], in [5] and in test [6] was inactive. Further, the outcome in test [7], in [8], in test [9], in test [10], in [11] and in [12] was inactive.

As usually defined, the AC50 is the concentration giving half of the maximal activity seen. Consider `CCCCOP(=O)(O)OCCCC`, for which the outcome in test [13], in [4] and in [5] was inactive. The AC50 in test [14] was 20.3 µM (active).

On to `[Cl-].[Cl-].[Cl-].[Yb+3]`, for which the molecule was classed as inactive in test [3], in [4], in test [5], in test [15], in [16] and in [6]. Further, the call in test [7], in test [17], in [18], in test [11] and in test [14] was inactive.

With `CCCCOC(=O)CCC(=O)OCCCC`, the outcome in test [1], in test [19], in [3], in test [15], in test [6] and in test [7] was inactive. The outcome in test [17] and in [9] was inactive.

As to `C=CCN(CC=C)C(=O)C(Cl)Cl`, the molecule was classed as inactive in [19], in [2], in test [3], in test [10], in test [18] and in [11]. Besides, the outcome in test [14] and in test [20] was inactive.

Take `CCOP(=O)(OCC)OCC`: the call in test [1], in test [19], in [2], in test [4], in [5] and in test [6] was inactive. For the same molecule, the result in test [7], in test [8], in test [10], in test [18], in [11] and in test [12] was inactive. The molecule was classed as inactive in test [14].

As for `CC1(C)C(=O)NC(=O)NC1=O`, the molecule was classed as inactive in [2], in test [3], in test [5], in test [15], in test [6] and in test [7]. In addition, the molecule was called inactive in [17], in test [10], in [18], in test [11] and in test [12].

Consider `CCCCCCCCCCCCCCCC[N+](C)(C)C`, for which the molecule was called inactive in test [19], in test [3], in test [4], in test [15], in test [16] and in test [6]. The molecule was called inactive in [7] and in test [8]. Further, the AC50 in [9] is 36.9 µM (active); in [14], 10.9 µM (active).
